Measured values from ChEMBL document CHEMBL2218924, “A broad activity screen in support of a chemogenomic map for kinase signalling research and drug discovery” (Biochem J, 2013).

Key:
[1] = target: T1, Ephrin type-B receptor 3 (Homo sapiens) (UniProt P54753); settings: at 10 µM
T1 sequence (whole entry): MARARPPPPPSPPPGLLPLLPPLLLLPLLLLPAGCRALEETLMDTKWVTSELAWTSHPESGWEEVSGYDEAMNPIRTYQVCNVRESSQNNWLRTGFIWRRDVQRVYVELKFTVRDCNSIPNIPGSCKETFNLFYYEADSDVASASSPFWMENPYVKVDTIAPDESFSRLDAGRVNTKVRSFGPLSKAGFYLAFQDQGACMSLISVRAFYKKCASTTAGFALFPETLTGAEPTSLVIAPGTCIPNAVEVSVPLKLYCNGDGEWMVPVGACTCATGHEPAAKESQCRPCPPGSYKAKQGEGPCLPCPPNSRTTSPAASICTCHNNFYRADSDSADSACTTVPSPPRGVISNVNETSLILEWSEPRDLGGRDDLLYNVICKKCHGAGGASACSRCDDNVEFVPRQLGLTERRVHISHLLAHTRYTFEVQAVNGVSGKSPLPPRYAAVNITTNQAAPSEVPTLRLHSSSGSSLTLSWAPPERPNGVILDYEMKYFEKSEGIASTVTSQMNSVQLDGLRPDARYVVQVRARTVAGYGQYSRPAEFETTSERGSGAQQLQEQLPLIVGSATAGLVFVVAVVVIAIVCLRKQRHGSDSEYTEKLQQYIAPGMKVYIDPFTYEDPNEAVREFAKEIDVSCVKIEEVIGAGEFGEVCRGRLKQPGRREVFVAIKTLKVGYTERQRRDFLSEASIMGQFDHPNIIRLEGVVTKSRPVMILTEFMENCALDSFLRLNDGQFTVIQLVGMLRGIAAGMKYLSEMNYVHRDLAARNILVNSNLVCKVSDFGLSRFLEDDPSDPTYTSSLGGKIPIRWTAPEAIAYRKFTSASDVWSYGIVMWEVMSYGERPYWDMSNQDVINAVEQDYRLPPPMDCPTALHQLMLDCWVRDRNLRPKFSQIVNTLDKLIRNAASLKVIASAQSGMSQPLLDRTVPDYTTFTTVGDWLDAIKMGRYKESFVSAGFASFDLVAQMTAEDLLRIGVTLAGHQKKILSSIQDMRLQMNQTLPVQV

[2] = target: T2, Ephrin type-B receptor 4 (Homo sapiens) (UniProt P54760); settings: at 1 µM
T2 sequence (whole entry): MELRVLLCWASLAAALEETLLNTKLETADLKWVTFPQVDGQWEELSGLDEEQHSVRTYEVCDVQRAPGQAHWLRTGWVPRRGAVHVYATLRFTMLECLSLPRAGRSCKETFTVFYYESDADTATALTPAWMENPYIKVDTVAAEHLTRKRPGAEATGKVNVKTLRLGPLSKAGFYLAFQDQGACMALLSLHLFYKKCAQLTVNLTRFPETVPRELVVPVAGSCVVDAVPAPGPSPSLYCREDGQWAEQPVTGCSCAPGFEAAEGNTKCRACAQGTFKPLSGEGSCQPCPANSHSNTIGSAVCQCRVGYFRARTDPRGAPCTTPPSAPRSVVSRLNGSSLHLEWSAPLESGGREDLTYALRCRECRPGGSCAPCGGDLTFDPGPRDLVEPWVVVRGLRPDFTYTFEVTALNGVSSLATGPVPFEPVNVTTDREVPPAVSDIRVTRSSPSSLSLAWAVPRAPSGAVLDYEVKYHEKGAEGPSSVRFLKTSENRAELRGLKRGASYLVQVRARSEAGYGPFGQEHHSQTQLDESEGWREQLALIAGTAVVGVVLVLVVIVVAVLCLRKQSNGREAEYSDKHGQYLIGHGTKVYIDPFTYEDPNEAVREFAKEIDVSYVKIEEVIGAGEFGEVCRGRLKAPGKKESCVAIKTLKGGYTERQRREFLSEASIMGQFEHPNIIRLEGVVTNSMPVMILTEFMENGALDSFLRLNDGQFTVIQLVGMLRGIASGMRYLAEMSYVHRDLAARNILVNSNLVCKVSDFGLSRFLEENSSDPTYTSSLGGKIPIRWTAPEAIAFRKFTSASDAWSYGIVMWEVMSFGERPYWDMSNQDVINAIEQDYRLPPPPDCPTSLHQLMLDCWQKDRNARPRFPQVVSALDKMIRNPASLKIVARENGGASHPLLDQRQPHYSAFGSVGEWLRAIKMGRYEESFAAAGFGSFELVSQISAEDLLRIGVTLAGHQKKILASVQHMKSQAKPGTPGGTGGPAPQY

[3] = target: T2, Ephrin type-B receptor 4 (Homo sapiens); settings: at 10 µM
[4] = target: Focal adhesion kinase 1 (Homo sapiens) (UniProt Q05397); settings: at 1 µM
Sequence of Focal adhesion kinase 1 (Homo sapiens) (Q05397 2-1052 limits assumed): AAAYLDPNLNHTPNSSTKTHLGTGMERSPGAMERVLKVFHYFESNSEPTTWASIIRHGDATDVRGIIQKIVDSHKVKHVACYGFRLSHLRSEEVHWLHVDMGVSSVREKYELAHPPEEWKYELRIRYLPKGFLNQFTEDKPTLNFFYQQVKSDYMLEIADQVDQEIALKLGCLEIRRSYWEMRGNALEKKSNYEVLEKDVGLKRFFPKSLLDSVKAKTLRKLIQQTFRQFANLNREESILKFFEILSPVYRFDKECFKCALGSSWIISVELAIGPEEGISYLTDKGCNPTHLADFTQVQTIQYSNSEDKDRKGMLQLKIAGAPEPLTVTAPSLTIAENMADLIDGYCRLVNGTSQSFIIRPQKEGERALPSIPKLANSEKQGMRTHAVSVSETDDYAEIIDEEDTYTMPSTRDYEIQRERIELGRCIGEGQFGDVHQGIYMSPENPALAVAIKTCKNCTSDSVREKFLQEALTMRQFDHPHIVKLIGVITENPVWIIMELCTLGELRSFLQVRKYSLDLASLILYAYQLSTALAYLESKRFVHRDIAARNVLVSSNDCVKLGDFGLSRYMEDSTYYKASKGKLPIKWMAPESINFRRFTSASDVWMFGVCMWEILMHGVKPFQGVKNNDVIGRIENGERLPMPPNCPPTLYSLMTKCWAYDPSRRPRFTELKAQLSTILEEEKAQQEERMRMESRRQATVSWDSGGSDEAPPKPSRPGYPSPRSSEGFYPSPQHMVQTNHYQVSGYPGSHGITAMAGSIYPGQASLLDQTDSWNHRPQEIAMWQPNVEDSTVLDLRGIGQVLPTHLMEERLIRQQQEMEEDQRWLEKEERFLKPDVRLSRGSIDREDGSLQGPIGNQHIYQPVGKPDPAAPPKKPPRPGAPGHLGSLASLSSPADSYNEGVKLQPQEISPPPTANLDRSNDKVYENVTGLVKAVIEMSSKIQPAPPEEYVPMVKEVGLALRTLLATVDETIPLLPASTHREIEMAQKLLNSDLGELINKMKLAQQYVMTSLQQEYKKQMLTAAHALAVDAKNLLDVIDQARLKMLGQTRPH

[5] = target: T3, Ephrin type-B receptor 2 (Homo sapiens) (UniProt P29323); settings: at 10 µM
T3 sequence (whole entry): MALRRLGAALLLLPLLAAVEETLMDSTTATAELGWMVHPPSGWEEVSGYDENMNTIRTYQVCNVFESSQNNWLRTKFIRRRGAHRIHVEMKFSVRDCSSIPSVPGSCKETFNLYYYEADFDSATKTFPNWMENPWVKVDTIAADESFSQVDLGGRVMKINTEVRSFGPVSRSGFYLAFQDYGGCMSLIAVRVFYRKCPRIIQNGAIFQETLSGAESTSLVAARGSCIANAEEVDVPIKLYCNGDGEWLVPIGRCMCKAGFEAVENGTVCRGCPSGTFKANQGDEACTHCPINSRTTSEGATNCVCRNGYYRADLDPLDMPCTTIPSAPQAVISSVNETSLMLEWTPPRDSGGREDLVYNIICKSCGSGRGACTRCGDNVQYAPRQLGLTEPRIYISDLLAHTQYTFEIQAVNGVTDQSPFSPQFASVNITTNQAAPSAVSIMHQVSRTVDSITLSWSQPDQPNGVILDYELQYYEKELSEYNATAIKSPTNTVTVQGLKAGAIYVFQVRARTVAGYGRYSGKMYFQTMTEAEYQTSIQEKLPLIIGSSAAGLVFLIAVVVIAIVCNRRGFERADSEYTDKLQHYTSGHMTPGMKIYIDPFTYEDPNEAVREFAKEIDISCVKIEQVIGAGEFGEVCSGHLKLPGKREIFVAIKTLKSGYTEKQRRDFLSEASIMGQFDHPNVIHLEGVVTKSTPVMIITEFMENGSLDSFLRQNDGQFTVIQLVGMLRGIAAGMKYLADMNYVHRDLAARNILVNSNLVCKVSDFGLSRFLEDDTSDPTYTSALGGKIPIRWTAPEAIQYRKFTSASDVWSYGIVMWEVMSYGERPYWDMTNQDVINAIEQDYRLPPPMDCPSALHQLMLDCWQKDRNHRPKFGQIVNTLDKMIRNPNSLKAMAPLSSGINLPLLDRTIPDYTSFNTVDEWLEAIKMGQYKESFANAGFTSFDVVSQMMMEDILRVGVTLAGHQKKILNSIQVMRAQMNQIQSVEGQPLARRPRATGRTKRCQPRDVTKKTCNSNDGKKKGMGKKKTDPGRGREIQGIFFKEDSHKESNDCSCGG

[6] = target: T1, Ephrin type-B receptor 3 (Homo sapiens); settings: at 1 µM
[7] = target: Ephrin type-A receptor 4 (Homo sapiens) (UniProt P54764); settings: at 1 µM
Sequence of Ephrin type-A receptor 4 (Homo sapiens) (P54764 whole entry): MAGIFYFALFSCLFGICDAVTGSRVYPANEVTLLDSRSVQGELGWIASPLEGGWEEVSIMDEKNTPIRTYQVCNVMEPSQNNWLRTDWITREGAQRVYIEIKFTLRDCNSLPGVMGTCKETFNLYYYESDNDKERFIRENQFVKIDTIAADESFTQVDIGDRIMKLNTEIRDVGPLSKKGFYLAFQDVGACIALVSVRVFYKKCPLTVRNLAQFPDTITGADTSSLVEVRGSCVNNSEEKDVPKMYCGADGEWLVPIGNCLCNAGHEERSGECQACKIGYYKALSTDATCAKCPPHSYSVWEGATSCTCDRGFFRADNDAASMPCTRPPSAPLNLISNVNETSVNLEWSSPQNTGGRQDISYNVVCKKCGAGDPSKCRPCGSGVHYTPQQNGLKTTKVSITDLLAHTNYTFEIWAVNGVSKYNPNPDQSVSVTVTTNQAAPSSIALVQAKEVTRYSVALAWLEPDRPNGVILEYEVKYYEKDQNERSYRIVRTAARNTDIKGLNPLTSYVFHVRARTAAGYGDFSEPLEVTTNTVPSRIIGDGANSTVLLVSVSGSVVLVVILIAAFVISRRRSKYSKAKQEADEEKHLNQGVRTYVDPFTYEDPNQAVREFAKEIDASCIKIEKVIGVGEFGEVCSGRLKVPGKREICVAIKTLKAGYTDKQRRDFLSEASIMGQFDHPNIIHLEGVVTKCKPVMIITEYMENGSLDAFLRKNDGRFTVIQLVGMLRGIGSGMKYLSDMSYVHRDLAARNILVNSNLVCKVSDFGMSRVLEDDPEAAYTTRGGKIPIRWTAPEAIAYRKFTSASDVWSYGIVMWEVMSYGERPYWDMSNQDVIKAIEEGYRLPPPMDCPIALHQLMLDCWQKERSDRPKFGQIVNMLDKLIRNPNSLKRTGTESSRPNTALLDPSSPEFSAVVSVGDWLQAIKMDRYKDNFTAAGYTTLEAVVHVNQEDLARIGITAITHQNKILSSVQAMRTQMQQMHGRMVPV

[8] = target: Ephrin type-A receptor 5 (Homo sapiens) (UniProt P54756); settings: at 1 µM
Sequence of Ephrin type-A receptor 5 (Homo sapiens) (P54756 whole entry): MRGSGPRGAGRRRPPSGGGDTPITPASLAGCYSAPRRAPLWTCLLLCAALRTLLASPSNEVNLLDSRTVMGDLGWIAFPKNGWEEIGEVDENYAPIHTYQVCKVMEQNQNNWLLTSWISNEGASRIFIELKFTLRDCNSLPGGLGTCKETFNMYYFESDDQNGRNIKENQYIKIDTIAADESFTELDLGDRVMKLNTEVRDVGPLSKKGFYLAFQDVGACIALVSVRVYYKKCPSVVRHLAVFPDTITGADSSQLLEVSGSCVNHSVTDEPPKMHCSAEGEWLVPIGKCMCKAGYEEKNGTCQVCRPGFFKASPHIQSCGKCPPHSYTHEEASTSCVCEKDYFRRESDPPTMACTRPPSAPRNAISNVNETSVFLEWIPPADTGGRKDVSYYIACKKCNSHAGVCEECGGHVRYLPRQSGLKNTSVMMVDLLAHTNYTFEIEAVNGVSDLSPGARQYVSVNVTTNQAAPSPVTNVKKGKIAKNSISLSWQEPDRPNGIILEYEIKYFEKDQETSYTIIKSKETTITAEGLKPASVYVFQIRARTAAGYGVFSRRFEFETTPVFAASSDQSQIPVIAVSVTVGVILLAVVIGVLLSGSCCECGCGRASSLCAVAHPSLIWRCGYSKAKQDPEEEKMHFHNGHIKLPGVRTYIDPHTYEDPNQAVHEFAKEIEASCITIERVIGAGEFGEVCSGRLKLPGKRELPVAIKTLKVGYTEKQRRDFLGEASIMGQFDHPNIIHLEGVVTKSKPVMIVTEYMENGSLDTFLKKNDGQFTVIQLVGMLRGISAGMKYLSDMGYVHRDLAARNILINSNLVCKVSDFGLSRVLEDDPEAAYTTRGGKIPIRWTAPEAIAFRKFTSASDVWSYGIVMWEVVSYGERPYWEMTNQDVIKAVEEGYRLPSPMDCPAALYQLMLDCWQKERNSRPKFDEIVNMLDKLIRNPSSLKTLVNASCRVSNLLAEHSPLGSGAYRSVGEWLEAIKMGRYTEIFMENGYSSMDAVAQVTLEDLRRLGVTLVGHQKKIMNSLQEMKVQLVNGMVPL

[9] = target: Ephrin type-A receptor 5 (Homo sapiens) (UniProt P54756); settings: at 10 µM
[10] = target: Ephrin type-A receptor 7 (Homo sapiens) (UniProt Q15375); settings: at 1 µM
Sequence of Ephrin type-A receptor 7 (Homo sapiens) (Q15375 28-998 limits assumed): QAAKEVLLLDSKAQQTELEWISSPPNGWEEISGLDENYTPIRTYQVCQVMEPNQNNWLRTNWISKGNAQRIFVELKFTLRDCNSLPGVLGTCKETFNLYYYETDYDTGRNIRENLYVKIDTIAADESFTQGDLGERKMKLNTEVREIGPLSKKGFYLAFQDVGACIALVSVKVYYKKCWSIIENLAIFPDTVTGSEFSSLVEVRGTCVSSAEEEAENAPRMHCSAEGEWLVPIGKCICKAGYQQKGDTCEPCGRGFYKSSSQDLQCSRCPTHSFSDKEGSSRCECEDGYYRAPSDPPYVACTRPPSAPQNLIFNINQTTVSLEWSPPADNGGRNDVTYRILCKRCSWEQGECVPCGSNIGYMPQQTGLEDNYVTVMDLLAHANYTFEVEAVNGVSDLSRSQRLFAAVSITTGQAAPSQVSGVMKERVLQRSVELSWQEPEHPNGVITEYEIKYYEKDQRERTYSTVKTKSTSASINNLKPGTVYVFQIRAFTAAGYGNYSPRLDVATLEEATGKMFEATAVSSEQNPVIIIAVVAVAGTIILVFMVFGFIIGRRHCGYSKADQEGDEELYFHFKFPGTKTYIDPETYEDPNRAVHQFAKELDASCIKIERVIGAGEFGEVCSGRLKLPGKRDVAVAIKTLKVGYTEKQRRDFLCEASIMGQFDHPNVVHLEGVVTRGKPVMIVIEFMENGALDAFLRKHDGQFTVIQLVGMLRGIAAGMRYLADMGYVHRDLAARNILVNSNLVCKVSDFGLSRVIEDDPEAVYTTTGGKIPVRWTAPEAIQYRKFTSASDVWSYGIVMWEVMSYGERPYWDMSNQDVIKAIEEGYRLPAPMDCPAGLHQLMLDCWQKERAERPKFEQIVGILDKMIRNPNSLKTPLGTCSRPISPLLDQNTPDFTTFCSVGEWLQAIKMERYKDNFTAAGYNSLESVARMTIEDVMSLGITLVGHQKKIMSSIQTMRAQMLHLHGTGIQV

[11] = target: Ephrin type-A receptor 7 (Homo sapiens) (UniProt Q15375); settings: at 10 µM
[12] = target: T4, Ephrin type-A receptor 8 (Homo sapiens) (UniProt P29322); settings: at 1 µM
T4 sequence (whole entry): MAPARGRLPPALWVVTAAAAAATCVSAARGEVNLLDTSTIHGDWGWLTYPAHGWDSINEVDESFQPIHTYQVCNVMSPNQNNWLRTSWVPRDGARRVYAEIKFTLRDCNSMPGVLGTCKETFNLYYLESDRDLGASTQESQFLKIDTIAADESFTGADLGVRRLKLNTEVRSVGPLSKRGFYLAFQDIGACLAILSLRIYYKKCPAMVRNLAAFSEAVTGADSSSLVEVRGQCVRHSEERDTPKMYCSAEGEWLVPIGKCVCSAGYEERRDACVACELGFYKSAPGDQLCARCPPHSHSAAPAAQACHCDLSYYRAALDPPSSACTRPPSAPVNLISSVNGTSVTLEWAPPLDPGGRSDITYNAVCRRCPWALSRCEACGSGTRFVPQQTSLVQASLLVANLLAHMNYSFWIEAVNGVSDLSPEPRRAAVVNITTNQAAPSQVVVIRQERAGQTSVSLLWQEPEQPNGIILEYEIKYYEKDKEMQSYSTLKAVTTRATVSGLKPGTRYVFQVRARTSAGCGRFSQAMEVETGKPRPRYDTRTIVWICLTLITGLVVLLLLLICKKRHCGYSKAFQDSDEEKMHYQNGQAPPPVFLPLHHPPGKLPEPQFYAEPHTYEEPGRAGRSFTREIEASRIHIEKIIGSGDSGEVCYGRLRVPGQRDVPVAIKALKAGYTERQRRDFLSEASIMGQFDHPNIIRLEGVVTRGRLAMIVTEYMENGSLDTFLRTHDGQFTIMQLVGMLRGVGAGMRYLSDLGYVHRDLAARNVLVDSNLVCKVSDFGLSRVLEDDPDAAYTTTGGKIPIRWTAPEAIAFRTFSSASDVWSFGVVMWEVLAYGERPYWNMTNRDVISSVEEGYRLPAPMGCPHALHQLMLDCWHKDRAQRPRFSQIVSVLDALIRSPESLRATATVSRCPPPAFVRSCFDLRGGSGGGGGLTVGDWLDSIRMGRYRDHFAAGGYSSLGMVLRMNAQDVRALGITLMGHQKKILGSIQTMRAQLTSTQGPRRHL

[13] = target: T5, Ephrin type-B receptor 1 (Homo sapiens) (UniProt P54762); settings: at 1 µM
T5 sequence (whole entry): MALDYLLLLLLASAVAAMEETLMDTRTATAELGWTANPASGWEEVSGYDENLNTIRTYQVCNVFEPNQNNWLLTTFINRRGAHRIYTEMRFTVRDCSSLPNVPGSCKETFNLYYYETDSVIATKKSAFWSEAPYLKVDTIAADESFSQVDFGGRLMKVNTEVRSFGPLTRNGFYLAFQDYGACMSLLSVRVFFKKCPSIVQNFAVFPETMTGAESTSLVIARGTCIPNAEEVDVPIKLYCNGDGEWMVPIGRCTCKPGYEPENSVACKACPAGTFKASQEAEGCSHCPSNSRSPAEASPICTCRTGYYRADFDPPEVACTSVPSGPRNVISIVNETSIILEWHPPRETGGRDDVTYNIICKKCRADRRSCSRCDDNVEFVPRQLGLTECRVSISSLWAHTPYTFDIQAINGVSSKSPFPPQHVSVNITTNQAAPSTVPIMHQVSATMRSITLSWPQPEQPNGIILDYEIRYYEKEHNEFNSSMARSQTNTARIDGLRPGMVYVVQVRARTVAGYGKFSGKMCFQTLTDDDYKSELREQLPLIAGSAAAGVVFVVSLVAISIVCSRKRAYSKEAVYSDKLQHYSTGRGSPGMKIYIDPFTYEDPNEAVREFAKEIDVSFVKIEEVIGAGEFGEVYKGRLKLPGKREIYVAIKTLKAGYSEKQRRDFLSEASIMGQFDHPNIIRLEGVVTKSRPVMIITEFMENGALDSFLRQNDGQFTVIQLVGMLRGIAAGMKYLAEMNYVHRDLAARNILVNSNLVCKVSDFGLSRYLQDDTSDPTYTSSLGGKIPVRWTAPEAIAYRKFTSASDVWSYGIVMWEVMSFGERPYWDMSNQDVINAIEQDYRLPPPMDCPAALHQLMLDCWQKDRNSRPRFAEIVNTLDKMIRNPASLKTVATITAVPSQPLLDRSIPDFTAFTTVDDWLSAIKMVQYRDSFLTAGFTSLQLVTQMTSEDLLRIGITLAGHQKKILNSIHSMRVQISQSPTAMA

[14] = target: T5, Ephrin type-B receptor 1 (Homo sapiens); settings: at 10 µM

Q: For O=C(Nc1ccc(Cl)cc1)c1ccccc1NCc1ccncc1, which residual activity [1] is on record?
A: 125%

Q: What about the residual activity [2] of the same molecule?
A: 117%

Q: And the residual activity [3]?
A: 131%

Q: What about the residual activity [4] of the same molecule?
A: 143%

Q: What does the source list for CN([C@@H](Cc1ccc(OS(=O)(=O)c2cccc3cnccc23)cc1)C(=O)N1CCN(c2ccccc2)CC1)S(=O)(=O)c1cccc2cnccc12?
A: residual activity [5]: 131%; residual activity [6]: 116% (inactive); residual activity [4]: 119%

Q: How did the residual activity [7] turn out when O=C(NC(NC(=S)Nc1ccc(F)c([N+](=O)[O-])c1)C(Cl)(Cl)Cl)C(c1ccccc1)c1ccccc1 (configuration not stated) was run?
A: 96%

Q: And the residual activity [8]?
A: 104%

Q: And the residual activity [9]?
A: 91%

Q: What about the residual activity [10] of the same molecule?
A: 102%

Q: What about the residual activity [11] of the same molecule?
A: 99%

Q: What about the residual activity [12] of the same molecule?
A: 103%

Q: And the residual activity [13]?
A: 97%

Q: What about the residual activity [14] of the same molecule?
A: 84%

Q: And the residual activity [6]?
A: 104% (inactive)

Q: And the residual activity [1]?
A: 84%
